# Test results as given in PubChem BioAssay (NCATS).
# Results filed as inconclusive are left out. Unmarked numbers belong to inactive results. Active and inactive are the calls of the source. Calls come from the whole dose curve; as a rule, active = well fitted inhibition curve with a large enough effect; inconclusive = small, poorly fitted or top-dose-only effect; inactive = flat fitted curve, though single readings scatter.
# Test system: KB-3-1
# Assay: Cytotoxic Profiling of Annotated Libraries Using Quantitative High-Throughput Screening (AID 1296008); note: nearly all actives have a fitted effect of over 60% in size
# Details: Five cell lines viability, CellTiter-Glo ATP luminescence, 48-72 h; max response: stronger effect = lower value
# Summary of the method: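 Compounds were pin-transferred onto cells and incubated 48 or 72 hr at 37 degree Celsius, 95% humidity. CellTiter-Glo was added, plates sat 10 min at room temperature, then ATP-coupled luminescence was imaged as the viability read-out.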
# % is set by controls: 0 for no effect and ±100 for the full control effect; potency is the fitted concentration of half-maximal effect.
Structure (SMILES),max response,outcome,Potency
COc1ccc(CC2NCCc3c2[nH]c2ccc(C)cc32)cc1OC (centres undefined),-15.3%,,
O=C(NOCC(O)CO)c1ccc(F)c(F)c1Nc1ccc(I)cc1F (centres undefined),,inactive,
O=C(CCCCN1CCOCC1)Nc1ccc(-c2cccnc2)cc1,3.7%,,
CC(=O)O[C@@H]1[C@@H](CO)O[C@@](CO)(O[C@H]2O[C@H](COC(=O)/C=C/c3ccccc3)[C@@H](O)[C@H](O)[C@H]2O)[C@H]1O,,inactive,
CC12CCC(C(OC3OC(COC4OCC(O)(CO)C4O)C(O)C(O)C3O)C1)C(C)(C)O2 (centres undefined),1.72%,,
CC(C)C1=CC2C(CC[C@]2(C)O)[C@](C)(O)CC1 (some centres undefined),,inactive,
C=C1C(=O)OC2CC3(C)C(CC12)C(C)=CC(O)C3OC(C)=O (centres undefined),,inactive,
CC1CCC2(CO)C(C(=O)O)=CCCC2C1(C)CCc1ccoc1 (centres undefined),3.67%,,
CC(C)=CCC[C@](C)(O[C@@H]1O[C@H](CO[C@@H]2O[C@H](CO)[C@@H](O)[C@H](O)[C@H]2O)[C@@H](O)[C@H](O)[C@H]1O)C1CC[C@]2(C)[C@@H]1[C@H](O)CC1[C@@]3(C)CC[C@H](O[C@@H]4O[C@H](CO)[C@@H](O)[C@H](O)[C@H]4O[C@@H]4O[C@H](CO)[C@@H](O)[C@H](O)[C@H]4O)C(C)(C)[C@@H]3CC[C@]12C (some centres undefined),-1.36%,,
[N-]=[N+]=N[C@]1(CO)O[C@@H](n2ccc(=O)[nH]c2=O)[C@@H](O)[C@@H]1O,,inactive,
CC1=CC(=O)CC(C)(C)[C@@]1(O)CC[C@@H](C)O[C@@H]1O[C@H](CO)[C@@H](O)[C@H](O)[C@H]1O,1.23%,,
CC1(C)CCC2(C(=O)OC3OC(CO)C(O)C(O)C3O)CCC3(C)C(=CCC4C5(C)CCC(OC6OC(C(=O)O)C(OC7OC(CO)C(O)C(O)C7O)C(OC7OC(CO)C(O)C(O)C7O)C6O)C(C)(C)C5CCC43C)C2C1 (centres undefined),6.58%,,
COc1cc2ncnc(Nc3ccc(F)c(Cl)c3)c2cc1NC(=O)/C=C/CN1CCCCC1,,,13 µM (active)
CC12CCC(OC3OC(CO)C(O)C(OC4OC(CO)C(O)C(O)C4O)C3O)CC1CCC1C2CCC2(C)/C(=C3/COC(=O)C3)CCC12O (centres undefined),-0.791%,,
CC1OC(OC2C(C)OC(OC3C(OC(=O)C45CCC(C)(C)CC4C4=CCC6C7(C)CCC(OC8OC(C(=O)O)C(O)C(O)C8OC8OC(CO)C(O)C(OC9OC(C)C(O)C(O)C9O)C8O)C(C)(CO)C7CCC6(C)C4(C)CC5)OC(CO)C(O)C3O)C(O)C2O)C(O)C(O)C1O (centres undefined),,inactive,
C/C1=C\CC[C@H](C)CCO[C@@H]2O[C@H](CO[C@@H]3OC[C@](O)(COC1=O)[C@H]3O)[C@@H](O)[C@H](O)[C@H]2O,,inactive,
Cc1ccc(S(=O)(=O)n2ccc(-c3c(-c4ccc(Cl)cc4)noc3C)n2)cc1,-24.7%,,
Nc1ncnc2c1nc(N)n2[C@@H]1O[C@H](CO)[C@@H](O)[C@H]1O,,,4.61 µM (active)
CC(=O)O[C@H]1C[C@@](O)(C(C)C)C2[C@@H](OC(=O)c3ccc(O)cc3)C[C@@]3(C)O[C@H]3C[C@]21C (some centres undefined),2.79%,,
CC/C=C\CC1C(=O)C=CC1(CCCCCCCC(=O)O)OC(C)=O (centres undefined),,inactive,

Structure (SMILES),max response,outcome,Potency
C/C(=C\C=C\C(C)C1CCC2(C)C3CCC4C(C)(C)C(=O)CCC45CC35CCC12C)C(=O)O (centres undefined),-3.21%,,
COC(=O)[C@H](O)[C@H]1C(C)(C)[C@H](OC(=O)C(C)C)[C@@]2(O)C(=O)[C@]1(C)C1CC[C@]3(C)C(CC(=O)O[C@H]3c3ccoc3)[C@]13O[C@@H]32 (some centres undefined),,inactive,
NC(=O)C(CCC(F)(F)F)N(Cc1ccc(-c2ncon2)cc1F)S(=O)(=O)c1ccc(Cl)cc1 (centres undefined),-38%,,
O=C(Nc1ccc(S(=O)(=O)Nc2ccccc2Cl)c(Cl)c1)c1ccccn1,-5.44%,,
COc1cc2oc(-c3ccc(O)cc3O)cc2c(OC)c1CC=C(C)C,-1.08%,,
CC(C)(O)c1ccc2c(c1)C(O)C[C@H]1[C@](C)(C(=O)O)CCC[C@]21C (some centres undefined),,inactive,
CC1=C(C)C(=O)OC(C(C)C2CCC3C4C5OC5C5(O)CC(OC6OC(CO)C(OC7OC(C)C(O)C(O)C7O)C(O)C6O)CC(O)C5(C)C4CCC23C)C1 (centres undefined),,inactive,
COC(=O)C1(C)CCC2(C(=O)O)CCC3(C)C(=CCC4C5(C)CC(O)C(OC6OCC(O)C(O)C6O)C(C)(CO)C5CCC43C)C2C1 (centres undefined),9.85%,,
CC(=O)OC1C(c2ccccc2)CCC(c2ccccc2)C1OC(C)=O (centres undefined),7.87%,,
c1ccc(N2CCN(CCc3nn[nH]n3)CC2)cc1,7.49%,,
COC(=O)[C@@H](O)[C@H]1[C@@]2(C)CC3(O)[C@@H](C(=O)[C@H]2O)[C@]24O[C@]25CC(=O)O[C@@H](c2ccoc2)[C@]5(C)CCC4[C@]13C (some centres undefined),7.49%,,
O=C(O)C1CN(Cc2ccc(-c3nc4cc(Cc5ccccc5F)ccc4s3)c(F)c2)C1,-5.18%,,
CC1(C)CCCC2(C)C=C(C(=O)O)C(O)CC12 (centres undefined),1.72%,,
CCOC(=O)c1cc(C#N)c(N2CCC(C(=O)NS(=O)(=O)Cc3ccccc3)CC2)nc1C,,inactive,
CC1(C(=O)O)CCCC2(C)C3CCC4CC3(CCC12)CC4=O (centres undefined),-1.11%,,
CC(C)=CCC/C(C)=C/CO[C@@H]1O[C@H](CO)[C@@H](OC(=O)/C=C/c2ccc(O)cc2)[C@H](O[C@@H]2O[C@@H](C)[C@H](O)[C@@H](O)[C@H]2O)[C@H]1O,,inactive,
N#C[C@@H]1C[C@H](F)CN1C(=O)CNC1[C@H]2CN(C(=O)c3ccc(F)cc3)C[C@@H]12 (some centres undefined),1.86%,,
COc1cc(C(=O)NC2CCN(C)CC2)ccc1Nc1ncc2c(n1)N(C1CCCC1)CC(F)(F)C(=O)N2C,,,0.0058 µM (active)
C/C=C1\[C@H](O[C@@H]2O[C@H](CO)[C@@H](O)[C@H](O)[C@H]2O)OC=C(C(=O)OC)[C@H]1CC(=O)O,-0.621%,,
